Compound activity: PubChem BioAssay, The Scripps Research Institute Molecular Screening Center
GPR151 ag: human GPR151 activation | Q8TDV0 | PathHunter beta-arrestin GPR151 cells, luminescence | activation, % at 11.2 µM | 1% of 650,000 active | AID 1508602; in the data active = activation above about 4.9%;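 note: 0% = median of compound wells and 100% = cells with positive control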
FBW7 activator: human FBW7 E3 ligase activation, primary screen. Q969H0. AlphaScreen FBW7–phospho-cyclin E peptide binding, activator screen. normalized activity (activation), % at 26.1 µM. 0.13% of 650,000 active; in the data active = normalized activity above about 1.9%;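 note: purified mutant Fbw7 with reduced substrate affinity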
Target sequence (Q969H0 whole entry, looked up): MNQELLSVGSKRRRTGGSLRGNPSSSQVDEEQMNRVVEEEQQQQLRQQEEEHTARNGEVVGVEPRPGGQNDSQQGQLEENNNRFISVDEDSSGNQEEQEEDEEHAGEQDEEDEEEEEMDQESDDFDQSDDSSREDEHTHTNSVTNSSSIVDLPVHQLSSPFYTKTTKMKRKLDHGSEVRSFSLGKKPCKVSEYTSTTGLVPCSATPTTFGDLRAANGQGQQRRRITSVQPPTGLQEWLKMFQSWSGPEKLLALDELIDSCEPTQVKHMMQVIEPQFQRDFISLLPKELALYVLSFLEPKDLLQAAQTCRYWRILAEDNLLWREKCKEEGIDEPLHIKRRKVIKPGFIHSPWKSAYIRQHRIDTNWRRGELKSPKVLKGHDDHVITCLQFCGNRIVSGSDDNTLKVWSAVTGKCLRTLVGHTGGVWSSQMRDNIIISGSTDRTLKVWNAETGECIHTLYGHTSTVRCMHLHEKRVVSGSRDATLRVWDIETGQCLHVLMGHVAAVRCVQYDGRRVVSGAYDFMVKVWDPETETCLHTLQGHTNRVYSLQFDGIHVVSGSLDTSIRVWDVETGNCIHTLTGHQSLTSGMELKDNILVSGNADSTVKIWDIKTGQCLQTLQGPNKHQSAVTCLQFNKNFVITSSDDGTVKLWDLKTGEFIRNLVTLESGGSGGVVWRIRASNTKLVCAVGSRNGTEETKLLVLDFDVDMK
TEAD-YAP block: TEAD-YAP interaction inhibition; HEK-TIYL cells, TEAD-Gal4/YAP UAS-luciferase luminescence; inhibition, % at 9.12 µM; 1.4% of 640,000 active; AID 1259422; in the data active = inhibition above about 32%;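 note: 0% = median of test compound wells and 100% = reference inhibitor wells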
MITF primary: blocks human microphthalmia-associated transcription factor; 0.91% of 650,000 active; inhibition, % at 2.6 µM; O75030; AlphaScreen MITF homodimerization, bead proximity signal; in the data active = inhibition above about 50%;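 note: 0% = vehicle wells with protein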
Starred values were filed as active, the others as inactive. Rows were chosen to be rich in hits. Some 3.5% of all compounds tested hit in one or more screens of this group.

SMILES	GPR151 ag	FBW7 activator	TEAD-YAP block	MITF primary
CCOC(=O)C1=C(C)NC2=C(C(=O)CCC2)C1c1coc2ccc(Cl)cc2c1=O (centres undefined)	-0.5	2.3*	24.3	14.2
O=C(CCl)N(Cc1cccs1)C1CCS(=O)(=O)C1 (centres undefined)	-1.4	-0.1	59.6*	3.4
COc1ccc(C)cc1NC(=S)NN1CCOCC1	-1.8	0.3	3.5	9.1
CCCc1ccc(-c2ccc(C(=O)Nc3nc4ccccc4s3)cc2)nc1	1.3	-0.2	7.0	8.4
N#Cc1c(Cl)nc(Nc2cccc(F)c2)c(Cl)c1Cl	-1.3	0.1	20.9	0.8
COc1ccc(Cc2nnc(SCC(=O)Nc3ccc(F)cc3)o2)cc1	-0.3	0.3	1.6	-2.4
Cc1ccc(NC(=O)c2scc3c2CCCC3)cc1	-2.6	0.1	29.7	-0.4
COc1cc(C(=O)/C=C/Nc2ccc(I)cc2)cc(OC)c1OC	1.5	-0.1	35.5*	-1.2
O=C1NC2(CCN(C(=O)c3cccc4cccnc34)CC2)Oc2ccccc21	-0.2	22.6*	-7.5	-2.0
O=C(c1cccnc1)N1CCN(S(=O)(=O)c2ccccc2[N+](=O)[O-])CC1	-0.3	-0.2	-6.7	-24.4
O=C(COc1ccc(Cl)cc1)NNC(=O)Cc1cccc2ccccc12	1.5	-0.1	0.6	-4.0
NC(=O)c1ccccc1NC(=O)c1ncoc1-c1cccc(Cl)c1	-1.1	0.1	-69.8	25.9
CCCNC(=O)C(=O)NCC1CCCN1S(=O)(=O)c1ccc(C)cc1 (centres undefined)	2.5	0.0	9.6	3.1
CC(C)N(CCNc1nc(Nc2ccc(N3CCOCC3)cc2)nc2c1ncn2-c1ccccc1)C(C)C	-1.2	-0.2	13.1	10.0
O=C(Nc1nc2ccccc2s1)c1ccc(N2C(=O)CCC2=O)cc1	0.1	0.0	-50.1	-2.0
CC(C)CC(=O)N1CCN(c2ccc(C(F)(F)F)cc2[N+](=O)[O-])CC1	-1.6	-0.1	4.8	-7.2
CCOC(=O)N1CCN(C(=O)CN(Cc2ccccc2)S(=O)(=O)c2cc(Cl)ccc2Cl)CC1	0.3	-0.2	-7.2	-19.7
CC(=O)NC1=NN(C(C)=O)C(C)(c2cccc(OC(C)=O)c2)S1 (centres undefined)	1.1	0.1	63.8*	0.0
COc1ccc(CC(=O)N2N=C(C)CC2(O)c2ccncc2)cc1 (centres undefined)	-0.4	-0.1	-1.0	-1.1
O=C(O)CNS(=O)(=O)c1ccc(Br)s1	1.2	0.1	-2.4	3.2
CC(=C\c1ccco1)/C=C1/SC(=S)N(CC(=O)O)C1=O	0.1	-1.0	-4.8	53.9*
N#Cc1c(NC(=O)Cc2ccccc2)sc2c1CCC2	2.3	0.0	-20.3	4.5
COc1ccc(-c2noc(-c3nnn(-c4cc(OC)cc(OC)c4)c3N)n2)cc1	-0.2	1.0	-3.4	22.1
O=C(Cc1ccccc1)Nc1ccc(N2C(=O)c3ccc4c5c(ccc(c35)C2=O)CC4)cc1	1.3	-0.1	43.2*	-1.1
Cc1cc(C(=O)COC(=O)c2ccccc2[N+](=O)[O-])c(C)n1CC(F)(F)F	-10.7	-0.2	95.2*	5.4
SMILES	GPR151 ag	FBW7 activator	TEAD-YAP block	MITF primary
COc1cccc(NC(=O)N(Cc2nnc3n2CCCCC3)c2cccc(OC)c2)c1	0.0	0.1	9.5	-3.6
CCNc1nc2c(c(=O)n(C)c(=O)n2C)n1Cc1cccc(C)c1	1.8	0.0	44.3*	3.1
COc1cc(OC)cc(C2=NC3(CCC(C)CC3)NC2=O)c1 (centres undefined)	-0.6	4.2*	3.6	-23.0
c1cncc(CNc2nc(Nc3cnccn3)nc3c2ncn3-c2ccsc2)c1	-1.2	0.0	59.3*	23.7
O=C1OC(c2ccc(Cl)cc2Cl)=N/C1=C\c1cn(-c2ccccc2)nc1-c1ccccc1	0.6	0.0	-0.9	4.2
Cc1cccnc1CCNC(=O)c1cc(COc2ccc3ncccc3c2)on1	0.8	0.2	25.9	17.7
CCC(C)(C)NC(=O)C1CCN(S(=O)(=O)c2ccc(C)cc2)CC1	0.9	-0.1	73.5*	-2.2
COc1ccc2nc(N3CCN(C(=O)C4CCCN4S(C)(=O)=O)CC3)sc2c1 (centres undefined)	1.5	-0.1	0.9	-7.3
Cc1ccc(C(=O)N2CCN3C(=O)[C@@H]([C@H](C)O)NC(=O)[C@H]3C2)cc1	-0.7	0.0	-6.6	10.7
O=C1NC2(CCN(Cc3cccs3)CC2)Oc2ccccc21	-0.7	0.1	3.3	-8.6
CCC(=O)NNC(=O)CSc1nc2cc3c(cc2cc1CC)OCCO3	-1.2	0.1	-6.7	-2.3
CC(=O)c1cn(CC(=O)Nc2cccc(C)c2C)c2ccccc12	-0.3	0.1	40.4*	-1.9
Cc1cc2c(c(=O)[nH]1)C(=O)O/C2=C\c1cccs1	-0.6	-0.2	-8.4	-1.8
CCC(=O)Nc1cc(C2CC2)nn1-c1nc(-c2ccccc2)cc(=O)[nH]1	-1.3	2.2*	15.3	-1.9
COc1cc(CNc2ccc3ncc(-c4cccc(N(C)C)c4)n3n2)cc(OC)c1OC	0.2	-0.5	49.9*	18.9
Cn1nc(CC(=O)Nc2ccc(F)cc2F)c2ccccc2c1=O	-0.7	-0.2	34.5*	1.3
COc1ccc(CN2CCCC2)c(OC)c1	0.8	0.1	7.9	25.8
Cn1c(=N)n(CC(=O)c2ccccc2)c2ccccc21	-1.0	0.4	44.9*	4.7
C/C1=C2N=C(/C=C3N=C(/C(C)=C4\NC(C(CC(N)=O)C4(C)CCC(=O)NCC(C)OP(=O)(O)OC4C(CO)OC(n5cnc6cc(C)c(C)cc65)C4O)C4(C)N=C1C(CCC(N)=O)C4(C)CC(N)=O)C(CCC(N)=O)C\3(C)C)C(CCC(N)=O)C/2(C)CC(N)=O (centres undefined)	-9.3	-0.5	33.1*	-35.1
Cc1cccc(OCCOC(=O)c2ccc(S(C)(=O)=O)c([N+](=O)[O-])c2)c1	-0.4	-0.1	37.6*	7.2
NC(=O)c1c(Cl)nsc1S(=O)(=O)Cc1ccccc1	-2.3	-0.1	45.5*	-1.1
c1ccc(-c2cn3c4c(nnc3n2)CCCC4)cc1	-0.8	-0.2	43.7*	18.1
COc1ccc(C2(c3ccccc3)C=Cc3c(ccc4ccccc34)O2)cc1 (centres undefined)	3.1	-0.1	-1.0	-5.7
CC1=C(C(=O)N2CCCC2)C2(CCCCCC2)OC1=O	-0.7	0.1	-5.9	-10.3
Cc1cc(NCc2cccc(C(F)(F)F)c2)nc(Oc2ccccc2)n1	2.2	1.1	66.5*	17.9
SMILES	GPR151 ag	FBW7 activator	TEAD-YAP block	MITF primary
Cc1ncn(-c2ccc(Nc3nccc(-c4ccc(C#N)c(NC(C)C)c4)n3)cc2)n1	0.3	0.0	47.8*	0.7
CC1=NN(c2ccccc2)C(=O)/C1=C/c1cccn1-c1ccccc1	-0.7	-1.3	-43.8	64.2*
Cc1ccnc(NC(=O)CSc2nnc3c4ccccc4n(CCc4ccccc4)c3n2)c1	-1.2	0.1	35.5*	3.3
O=C(NCCOc1ccccc1)c1cnc(Br)s1	3.2	0.2	-21.8	-2.0
Nn1c(SCC(=O)NC(c2ccccc2)c2ccccc2)nnc1C1CC1	-0.6	0.0	11.5	-19.0
O=C(CCNC(=O)Cn1cnc2ccccc2c1=O)NCCN1CCCC1	3.2	0.0	-0.7	3.3
C#CCn1c(=NC(=O)c2ccnn2CC)sc2cccc(F)c21	-0.6	-0.2	-4.8	-2.2
COC(=O)c1oc2ccc(OC)cc2c1N	-1.5	0.0	-20.7	2.9
COc1ccc(OC)c(C2/C(=C(\O)c3ccc(C)cc3)C(=O)C(=O)N2c2nc3ccccc3s2)c1 (centres undefined)	-1.0	-0.1	-9.5	-3.7
